“And” between values parts separate entries of the source, which are not always exact repeats. Equal entries are not always repeated. Hit rate of the full screen: of about 5,500 compounds, about 2,000 (36%) were called active. Roughly 18% stayed inconclusive and do not appear here. No stated cut-off is given here; in the data, active means normalized growth mostly below about 0.91 (no sharp cut-off); inconclusive means no clear call, values can overlap the other calls; inactive means mostly above about 0.92. The list shows a part of the results.
Test: chemical genetic growth profiling, strain panel (AID 1159580);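 further: tested at 20 µM; growth read once vehicle control cultures reached saturation at 30 °C; 1 = growth at the plate median or of vehicle wells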
Conditions: S. cerevisiae deletion strains, growth OD

Measured: normalized growth

CCCC(C)(COC(N)=O)COC(=O)NC(C)C (stereo unspecified)
inactive: locus YAL021C, strain ccr4, stronger effect = lower value 1 | locus YAL026C, strain drs2, stronger effect = lower value 0.99 | locus YAL030W, strain snc1, stronger effect = lower value 0.98 | locus YAL040C, strain CLN3, stronger effect = lower value 0.989 | locus YBL061C, strain skt5, stronger effect = lower value 1 | locus YBR009C, strain hhf1, stronger effect = lower value 0.983 | locus YBR021W, strain FUR4, stronger effect = lower value 0.991 | locus YBR023C, strain chs3, stronger effect = lower value 1.01 | locus YBR171W, strain sec66, stronger effect = lower value 1 | locus YBR229C, strain ROT2, stronger effect = lower value 0.954 | locus YBR231C, strain swc5, stronger effect = lower value 1.01 | locus YBR279W, strain paf1, stronger effect = lower value 1 | locus YCL011C, strain gbp2, stronger effect = lower value 0.996 | locus YCL016C, strain dcc1, stronger effect = lower value 0.985 | locus YCL029C, strain bik1, stronger effect = lower value 0.977 | locus YCL061C, strain MRC1, stronger effect = lower value 1 | locus YCL069W, strain vba3, stronger effect = lower value 0.992 | locus YCR088W, strain abp1, stronger effect = lower value 0.998 | locus YDL005C, strain med2, stronger effect = lower value 1 | locus YDL035C, strain GPR1, stronger effect = lower value 0.951 | locus YDL040C, strain nat1, stronger effect = lower value 1 | locus YDL074C, strain BRE1, stronger effect = lower value 0.974 | locus YDL101C, strain DUN1, stronger effect = lower value 0.982 | locus YDL134C, strain PPH21, stronger effect = lower value 0.965 | locus YDL185W, strain tfp1, stronger effect = lower value 0.945 | locus YDL192W, strain arf1, stronger effect = lower value 0.965 | locus YDR001C, strain nth1, stronger effect = lower value 0.974 | locus YDR069C, strain doa4, stronger effect = lower value 1.01 | locus YDR101C, strain arx1, stronger effect = lower value 0.983 | locus YDR137W, strain rgp1, stronger effect = lower value 0.966 | locus YDR150W, strain NUM1, stronger effect = lower value 0.983 | locus YDR159W, strain sac3, stronger effect = lower value 0.986 | locus YDR162C, strain NBP2, stronger effect = lower value 0.94 | locus YDR195W, strain ref2 1 | locus YDR297W, strain sur2, stronger effect = lower value 0.991 | locus YDR318W, strain mcm21, stronger effect = lower value 0.979 | locus YDR334W, strain swr1, stronger effect = lower value 0.979 | locus YDR335W, strain msn5, stronger effect = lower value 0.989 | locus YDR363W, strain ESC2, stronger effect = lower value 0.976 | locus YDR388W, stronger effect = lower value 0.979 | locus YDR392W, strain spt3, stronger effect = lower value 0.952 | locus YDR502C, strain sam2, stronger effect = lower value 0.984 | locus YEL003W, strain gim4, stronger effect = lower value 0.986 | locus YEL037C, strain rad23, stronger effect = lower value 0.993 | locus YEL061C, strain CIN8 (second series), stronger effect = lower value 0.975 | locus YEL061C, strain CIN8, stronger effect = lower value 0.982 | locus YER002W, strain NOP16, stronger effect = lower value 0.995 | locus YER015W, strain faa2, stronger effect = lower value 1.01 | locus YER016W, strain bim1, stronger effect = lower value 0.986 | locus YER110C, stronger effect = lower value 0.964 | locus YER111C, strain swi4, stronger effect = lower value 0.973 | locus YER155C, strain BEM2 (second series), stronger effect = lower value 1.04 | locus YER155C, strain BEM2, stronger effect = lower value 0.99 | locus YER167W, strain BCK2, stronger effect = lower value 0.989 | locus YFR010W, strain ubp6, stronger effect = lower value 0.985 | locus YGL078C, strain dbp3, stronger effect = lower value 0.981 | locus YGL086W, strain mad1, stronger effect = lower value 0.98 | locus YGL167C, strain pmr1, stronger effect = lower value 0.991 | locus YGL173C, strain kem1, stronger effect = lower value 0.993 | locus YGL227W, strain vid30, stronger effect = lower value 0.987 | locus YGL240W, strain doc1, stronger effect = lower value 1.02 | locus YGL248W, strain PDE1, stronger effect = lower value 0.991 | locus YGL253W, strain hxk2, stronger effect = lower value 0.978 | locus YGR078C, strain PAC10, stronger effect = lower value 0.988 | locus YGR135W, strain pre9, stronger effect = lower value 1 | locus YGR229C, strain SMI1, stronger effect = lower value 0.971 | locus YGR252W, strain gcn5, stronger effect = lower value 0.989 | locus YHR013C, strain ard1, stronger effect = lower value 0.967 | locus YHR027C, strain rpn1, stronger effect = lower value 1.01 | locus YHR030C, strain SLT2, stronger effect = lower value 0.992 and 0.979 | locus YHR079C, strain IRE1 (second series), stronger effect = lower value 0.989 | locus YHR079C, strain IRE1, stronger effect = lower value 0.974 | locus YHR094C, strain hxt1, stronger effect = lower value 0.969 | locus YHR129C, strain ARP1, stronger effect = lower value 0.988 | locus YHR142W, strain chs7, stronger effect = lower value 0.982 | locus YHR200W, strain rpn10, stronger effect = lower value 0.967 | locus YIL066C, strain RNR3, stronger effect = lower value 0.975 | locus YIL073C, strain SPO22, stronger effect = lower value 0.981 | locus YIL125W, strain kgd1, stronger effect = lower value 0.969 | locus YIR030C, strain dcg1, stronger effect = lower value 0.978 | locus YJL092W, strain hpr5, stronger effect = lower value 0.988 | locus YJL095W, strain BCK1 (second series), stronger effect = lower value 0.998 | locus YJL095W, strain BCK1, stronger effect = lower value 1.02 and 0.977 | locus YJL115W, strain asf1, stronger effect = lower value 0.962 | locus YJL129C, strain trk1, stronger effect = lower value 0.983 | locus YJL134W, strain LCB3, stronger effect = lower value 0.976 | locus YJL154C, strain vps35, stronger effect = lower value 0.992 | locus YJL164C, strain tpk1, stronger effect = lower value 0.966 | locus YJL166W, strain qcr8, stronger effect = lower value 1.01 | locus YJL168C, strain set2, stronger effect = lower value 0.981 | locus YJL187C, strain SWE1 (second series), stronger effect = lower value 0.987 | locus YJR043C, strain POL32, stronger effect = lower value 0.965 | locus YJR066W, strain TOR1, stronger effect = lower value 0.965 | locus YJR075W, strain HOC1, stronger effect = lower value 0.997 | locus YKL009W, strain mrt4, stronger effect = lower value 1.03 | locus YKL068W, stronger effect = lower value 0.971 | locus YKL085W, strain MDH1 (second series), stronger effect = lower value 0.982 | locus YKL085W, strain MDH1, stronger effect = lower value 0.982 | locus YKL160W, strain elf1, stronger effect = lower value 1 | locus YKR001C, strain vps1, stronger effect = lower value 0.97 | locus YKR026C, strain gcn3, stronger effect = lower value 0.989 | locus YKR091W, strain srl3, stronger effect = lower value 0.97 | locus YLL001W, strain dnm1, stronger effect = lower value 1.02 | locus YLL026W, stronger effect = lower value 1 | locus YLL041C, strain sdh2, stronger effect = lower value 1.01 | locus YLR027C, strain aat2, stronger effect = lower value 0.993 | locus YLR039C, strain RIC1, stronger effect = lower value 0.974 | locus YLR058C, strain SHM2, stronger effect = lower value 0.978 | locus YLR102C, strain apc9, stronger effect = lower value 0.982 | locus YLR113W, strain HOG1, stronger effect = lower value 0.978 | locus YLR221C, strain rsa3, stronger effect = lower value 1.01 | locus YLR258W, strain gsy2, stronger effect = lower value 0.986 | locus YLR262C, strain YPT6 (second series), stronger effect = lower value 0.991 | locus YLR262C, strain YPT6, stronger effect = lower value 0.911 | locus YLR268W, strain sec22, stronger effect = lower value 0.969 | locus YLR320W, strain mms22, stronger effect = lower value 0.985 | locus YLR330W, strain CHS5, stronger effect = lower value 0.985 | locus YLR342W, strain FKS1 (second series), stronger effect = lower value 0.995 | locus YLR342W, strain FKS1, stronger effect = lower value 1.02 | locus YLR357W, strain rsc2, stronger effect = lower value 0.949 | locus YLR370C, strain arc18, stronger effect = lower value 1.01 | locus YLR371W, strain rom2, stronger effect = lower value 0.959 | locus YLR384C, strain iki3, stronger effect = lower value 1 | locus YLR418C, strain cdc73, stronger effect = lower value 1.01 | locus YML016C, strain PPZ1, stronger effect = lower value 0.986 | locus YML032C, strain rad52, stronger effect = lower value 0.97 | locus YML120C, strain ndi1, stronger effect = lower value 1 | locus YML124C, strain tub3, stronger effect = lower value 0.986 | locus YMR058W, strain fet3, stronger effect = lower value 0.973 | locus YMR078C, strain ctf18, stronger effect = lower value 0.964 | locus YMR125W, strain sto1, stronger effect = lower value 0.975 | locus YMR129W, stronger effect = lower value 0.985 | locus YMR205C, strain PFK2, stronger effect = lower value 1 | locus YMR223W, strain ubp8, stronger effect = lower value 1 | locus YMR231W, strain pep5, stronger effect = lower value 0.999 | locus YMR263W, strain SAP30, stronger effect = lower value 0.99 | locus YMR307W, strain GAS1, stronger effect = lower value 0.942 | locus YNL067W, strain RPL9B, stronger effect = lower value 0.992 | locus YNL071W, strain lat1, stronger effect = lower value 1 | locus YNL128W, strain TEP1, stronger effect = lower value 0.97 | locus YNL153C, strain GIM3, stronger effect = lower value 0.995 | locus YNL175C, strain NOP13, stronger effect = lower value 0.988 | locus YNL183C, strain NPR1, stronger effect = lower value 0.925 | locus YNL197C, strain WHI3, stronger effect = lower value 0.95 | locus YNL209W, strain ssb2, stronger effect = lower value 0.983 | locus YNL224C, strain SQS1, stronger effect = lower value 0.996 | locus YNL233W, strain BNI4, stronger effect = lower value 1 | locus YNL248C, strain rpa49, stronger effect = lower value 0.921 | locus YNL250W, strain rad50, stronger effect = lower value 0.961 | locus YNL271C, strain bni1, stronger effect = lower value 0.979 | locus YNL298W, strain CLA4, stronger effect = lower value 0.972 | locus YNL307C, strain MCK1, stronger effect = lower value 0.979 | locus YNL322C, strain KRE1 (second series), stronger effect = lower value 1.01 | locus YNL322C, strain KRE1, stronger effect = lower value 0.995 | locus YNR049C, strain mso1, stronger effect = lower value 0.986 | locus YNR052C, strain pop2, stronger effect = lower value 0.974 | locus YOL012C, strain htz1 1.03 | locus YOL147C, strain pex11, stronger effect = lower value 0.991 | locus YOR001W, strain rrp6, stronger effect = lower value 1.02 | locus YOR061W, strain CKA2, stronger effect = lower value 0.962 | locus YOR069W, strain VPS5, stronger effect = lower value 0.984 | locus YOR070C, strain gyp1, stronger effect = lower value 0.992 | locus YOR080W, strain dia2, stronger effect = lower value 1.01 | locus YOR083W, strain WHI5 (second series), stronger effect = lower value 0.975 | locus YOR083W, strain WHI5, stronger effect = lower value 1.03 | locus YOR106W, strain vam3, stronger effect = lower value 1.02 | locus YOR136W, strain idh2, stronger effect = lower value 0.973 | locus YOR144C, strain elg1, stronger effect = lower value 0.984 | locus YOR184W, strain ser1, stronger effect = lower value 0.965 | locus YOR231W, strain MKK1, stronger effect = lower value 0.981 | locus YOR265W, strain rbl2, stronger effect = lower value 1 | locus YOR270C, strain vph1, stronger effect = lower value 0.968 | locus YOR290C, strain snf2, stronger effect = lower value 0.982 | locus YOR316C, strain cot1, stronger effect = lower value 0.948 | locus YPL051W, strain arl3, stronger effect = lower value 1.02 | locus YPL055C, strain LGE1, stronger effect = lower value 0.988 | locus YPL078C, strain atp4, stronger effect = lower value 1.01 | locus YPL106C, strain sse1, stronger effect = lower value 0.984 | locus YPL240C, strain hsp82, stronger effect = lower value 1 | locus YPL241C, strain CIN2, stronger effect = lower value 0.999 | locus YPL256C, strain CLN2, stronger effect = lower value 0.965 | locus YPR119W, strain clb2, stronger effect = lower value 0.977 | locus YPR141C, strain kar3, stronger effect = lower value 0.956 | locus YPR163C, strain tif3, stronger effect = lower value 0.975 | locus YPR167C, strain met16, stronger effect = lower value 0.985 | strain wtn01, stronger effect = lower value 0.996
